# Measured values reported in PubChem BioAssay.
# Inconclusive results are not listed. Active and inactive are the calls of the source.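 The calls were made as follows, unless noted: active = efflux inhibition above 0.42, the validation set average plus 4 SD; inconclusive = no clear call, values can overlap the other calls; inactive = the rest.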
# Key:
# [1] = rapamycin-like changes in RPL19A-GFP expression – cell-based, S. cerevisiae, multiplex flow cytometry, primary screen (AID 1862; in the data active = percent of DMSO control GFP below about 86%;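 also: lower values mimic rapamycin by blocking the RPL19A rise seen in DMSO cells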); settings: S. cerevisiae RPL19A-GFP strain, flow cytometry fluorescence, 3 h; at 10 µM; stronger effect = lower value
# [2] = TOR pathway GLN3 branch reporter MEP2-GFP changes – S. cerevisiae, multiplex flow cytometry, primary screen (AID 1867;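 active = GFP response, as percent of the DMSO control, above the screen-wide mean plus 3 SD, about 139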;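 also: median GFP channel fluorescence of barcode-gated MEP2-GFP cells measured by flow cytometry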); settings: S. cerevisiae MEP2-GFP strain, 3 h, at 10 µM, stronger effect = higher value, 100% means same as DMSO wells
# [3] = TOR pathway RTG branch CIT2 reporter changes – S. cerevisiae, GFP fusion, multiplex flow cytometry, primary screen (AID 1870;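 active = percent response above a set limit, the screen-wide mean plus 3 SD, cut at about 130% in these data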;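 also: barcoded CIT2-GFP strain pooled with four other GFP strains with rapamycin as positive control; median GFP fluorescence per well over plate mean of DMSO wells so 100% = DMSO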); settings: S. cerevisiae CIT2-GFP expression, 3 h, at 10 µM, stronger effect = higher value
# [4] = TOR pathway LAP4-GFP level changes – S. cerevisiae, multiplex flow cytometry, primary screen (AID 1873;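 active = GFP signal, as percent of the solvent control, above the screen mean plus 3 SD, about 149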); settings: S. cerevisiae LAP4-GFP expression, 3 h, at 10 µM, stronger effect = higher value
# [5] = yeast AGP1-GFP level changes, GLN3 branch – cell-based, multiplex flow cytometry, S. cerevisiae, primary screen (AID 1887;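 active = GFP signal above the screen-wide mean plus 3 SD, that is over about 124.5% of the solvent control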;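 also: AGP1-GFP fusion strain of S. cerevisiae within a five-strain barcoded multiplex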); settings: 3 h, at 10 µM, stronger effect = higher value
# [6] = reduced mouse 2C T cell binding to pMHC/ICAM-1 vesicles – MLPCN validation set, flow cytometry, LFA-1/ICAM-1 modulator project, pilot screen (AID 2523;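 active = response below a set limit, under 55% cells CD8-positive and vesicle-bound, and CD8 cells' 90th-percentile brightness under 279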;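 as to vesicle binding response: mean PE anti-B7-1 fluorescence of CD8+ cells relative to row control; 100% = QL9-loaded vesicles with DMSO vehicle in the same plate row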); settings: 2C mouse CD8+ T cells, at 7 µM, stronger effect = lower value; double positive events: measured here: CD8+/vesicle+ event percentage
# [7] = biological target: Integrin beta-1 (Homo sapiens) + Integrin alpha-4 (Homo sapiens) (UniProt P13612+P05556); assay: alpha4beta1 integrin LIBS antibody binding reduction – U937 cells, HUTS-21 mAb, flow cytometry, validation set, VLA-4 allosteric modulator project, pilot screen (AID 2674;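 active = inhibition above 50%, about 3 SD of the validation set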;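 also: antibody binding induced by the VLA-4 ligand LDV present at three times its Kd; 0% = LDV ligand with antibody and no compound and 100% = antibody without LDV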); settings: HUTS-21 LIBS mAb binding, at 6.7 µM, stronger effect = higher value, binding induced by LDV ligand
# [8] = calorie-restriction mimetic ROS inhibitors, yeast – validation compound set, pilot screen (AID 2706;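 active = superoxide response below 65% of plate, a cut near 3 SD across the whole screen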;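 also: yeast exposed to compound for one week at 30 degrees C before staining; 100% = mean of all compound wells on the same plate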); settings: S. cerevisiae aging, superoxide DHE fluorescence; at 10 µM; stronger effect = lower value
# [9] = biological target: Beta-adrenergic receptor kinase 1 (Homo sapiens) (UniProt P25098); assay: GRK2 binders displacing RNA aptamer, biochemical, validation, human GRK2, bead flow cytometry (AID 488806;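 active = aptamer binding inhibition above 30%, about 3 SD of noise from non-fluorescent compounds; inactive = inhibition at or below 30%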); settings: bead-bound GRK2, FAM-aptamer displacement, at 10 µM, stronger effect = higher value
# [10] = biological target: Beta-2 adrenergic receptor (Homo sapiens) (UniProt P07550); assay: agonist-induced loss of surface beta2AR – cell-based, FAP fluorogen, flow cytometry, validation set, pilot screen (AID 504459;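 active = percent response above 42, roughly 3 SD of non-fluorescent test compounds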;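 also: agonist-driven loss of surface beta2AR via internalization measured by FAP dye flow cytometry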); settings: Am2.2-beta2AR cells, at 10 µM, stronger effect = higher value
# [11] = biological target: AP-2 complex subunit beta (Homo sapiens) (UniProt P63010); assay: beta-arrestin/AP2 interaction blockers – biochemical, validation set, GST-AP2 beads, flow cytometry, pilot screen (AID 504541;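 active = inhibition above 54%, about 3 SD of non-fluorescent compounds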;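 also: AP2 carries R879A mutation and is captured from E. coli lysate; bead-bound FITC arrestin peptide fluorescence measuring arrestin peptide binding to AP2; 0% = DMSO wells and 100% = excess unlabeled arrestin peptide control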); settings: FITC arrestin peptide, at 10 µM, stronger effect = higher value, AP2 beta2 appendage fragment, R879A mutant
# [12] = cytosolic pH regulators acting via V-ATPase – S. cerevisiae, pHLuorin, HTS validation (AID 504600; in the data active = response above about 15%;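 also: plate controls were DMSO for no effect and reference compound for full effect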); settings: V-ATPase proton transport, at 10 µM, stronger effect = higher value
# [13] = tested on: anti-desmoglein-3 scFv antibody binding to human DSG3; assay: blockers of pathogenic pemphigus antibody–desmoglein-3 binding – biochemical, validation compound set, bead-based, flow cytometry, pilot screen (AID 588368;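 active = binding below the plate cutoff, the plate median minus 3 SD, with a reading above zero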;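 also: signal is the median channel fluorescence of bead-bound GFP antibody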); settings: Protein G beads, DSG3-Fc, scFv-GFP binding, at 10 µM, stronger effect = lower value
# [14] = Nile Red efflux blockade in pump-expressing yeast – validation compound set, multiplex, phenotypic, pilot screen (AID 588506);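 also: Nile Red retained in cells so higher fluorescence means more efflux inhibition; 0 = negative control wells and 1 = enniatin B 25 µM full block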; settings: S. cerevisiae pump-expressing triplex, Nile Red efflux flow cytometry; at 10 µM; stronger effect = higher value; the pumps come from Candida albicans
# [15] = biological target: ATP-binding cassette sub-family B member 6 (Homo sapiens) (UniProt Q9NP58); assay: blockers of ABCB6-driven porphyrin uptake – K562-ABCB6 cells, flow cytometry, validation set, pilot screen (AID 588550;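 active = inhibition above the screen-wide mean plus 3 SD, about 51%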;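 also: 0% = DMSO wells and 100% = benzethonium chloride 70 µM positive control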); settings: K562-ABCB6 porphyrin accumulation, 1 h, at 10 µM, stronger effect = higher value
# [16] = AML differentiation inducers, ER-HoxA9 marrow cells – cell-based, GFP/MAC1 double positive, flow cytometry, validation set, primary screen (AID 588685;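 active = differentiation response of at least 50%, scaled between solvent and reference control, from cells with both markers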;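 also: compound exposure lasts four days before antibody staining and flow analysis; 0% = DMSO wells and 100% = 5 µM fulvestrant positive control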); settings: stronger effect = higher value, normalized: vehicle 0, fulvestrant 100
# Chain of Beta-2 adrenergic receptor (Homo sapiens) (P07550 whole entry, looked up): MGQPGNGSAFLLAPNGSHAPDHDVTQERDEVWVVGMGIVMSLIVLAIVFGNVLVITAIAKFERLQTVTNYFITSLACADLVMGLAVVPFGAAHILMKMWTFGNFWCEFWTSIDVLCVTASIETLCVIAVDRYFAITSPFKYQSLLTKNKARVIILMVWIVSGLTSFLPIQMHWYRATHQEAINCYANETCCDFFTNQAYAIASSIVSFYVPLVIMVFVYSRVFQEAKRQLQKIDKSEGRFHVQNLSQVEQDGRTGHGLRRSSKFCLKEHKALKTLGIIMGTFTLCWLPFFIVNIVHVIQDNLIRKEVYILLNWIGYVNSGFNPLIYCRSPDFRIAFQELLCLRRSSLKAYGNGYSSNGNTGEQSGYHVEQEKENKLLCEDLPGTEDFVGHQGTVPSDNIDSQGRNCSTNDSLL
# Chain of AP-2 complex subunit beta (Homo sapiens) (P63010 whole entry, looked up, the tested form may be a part, one chain of several): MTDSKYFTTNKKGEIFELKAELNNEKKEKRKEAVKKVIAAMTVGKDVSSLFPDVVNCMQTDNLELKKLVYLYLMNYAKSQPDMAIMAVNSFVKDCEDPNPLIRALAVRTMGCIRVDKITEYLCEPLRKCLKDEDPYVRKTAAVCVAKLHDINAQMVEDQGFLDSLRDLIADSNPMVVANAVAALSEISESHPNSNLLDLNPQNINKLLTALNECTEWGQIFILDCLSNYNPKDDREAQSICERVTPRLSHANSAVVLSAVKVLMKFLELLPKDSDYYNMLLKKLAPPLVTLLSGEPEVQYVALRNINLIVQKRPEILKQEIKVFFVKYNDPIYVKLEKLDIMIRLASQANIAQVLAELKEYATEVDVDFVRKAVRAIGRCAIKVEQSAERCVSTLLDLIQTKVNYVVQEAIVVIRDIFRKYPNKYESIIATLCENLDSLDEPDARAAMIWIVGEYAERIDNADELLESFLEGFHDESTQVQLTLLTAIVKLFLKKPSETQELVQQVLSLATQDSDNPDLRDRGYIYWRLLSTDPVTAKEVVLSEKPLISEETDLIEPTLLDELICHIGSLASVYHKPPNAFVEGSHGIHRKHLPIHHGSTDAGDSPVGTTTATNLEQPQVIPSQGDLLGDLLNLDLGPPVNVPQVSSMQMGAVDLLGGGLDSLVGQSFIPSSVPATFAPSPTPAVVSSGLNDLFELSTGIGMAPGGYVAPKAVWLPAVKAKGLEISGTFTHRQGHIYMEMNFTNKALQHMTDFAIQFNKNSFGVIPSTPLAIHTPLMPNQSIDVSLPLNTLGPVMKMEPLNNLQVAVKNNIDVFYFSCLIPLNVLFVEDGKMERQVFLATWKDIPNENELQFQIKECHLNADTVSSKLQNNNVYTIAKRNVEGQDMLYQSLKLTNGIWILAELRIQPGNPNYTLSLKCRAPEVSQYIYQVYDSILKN
# Chain of Beta-adrenergic receptor kinase 1 (Homo sapiens) (P25098 whole entry, looked up): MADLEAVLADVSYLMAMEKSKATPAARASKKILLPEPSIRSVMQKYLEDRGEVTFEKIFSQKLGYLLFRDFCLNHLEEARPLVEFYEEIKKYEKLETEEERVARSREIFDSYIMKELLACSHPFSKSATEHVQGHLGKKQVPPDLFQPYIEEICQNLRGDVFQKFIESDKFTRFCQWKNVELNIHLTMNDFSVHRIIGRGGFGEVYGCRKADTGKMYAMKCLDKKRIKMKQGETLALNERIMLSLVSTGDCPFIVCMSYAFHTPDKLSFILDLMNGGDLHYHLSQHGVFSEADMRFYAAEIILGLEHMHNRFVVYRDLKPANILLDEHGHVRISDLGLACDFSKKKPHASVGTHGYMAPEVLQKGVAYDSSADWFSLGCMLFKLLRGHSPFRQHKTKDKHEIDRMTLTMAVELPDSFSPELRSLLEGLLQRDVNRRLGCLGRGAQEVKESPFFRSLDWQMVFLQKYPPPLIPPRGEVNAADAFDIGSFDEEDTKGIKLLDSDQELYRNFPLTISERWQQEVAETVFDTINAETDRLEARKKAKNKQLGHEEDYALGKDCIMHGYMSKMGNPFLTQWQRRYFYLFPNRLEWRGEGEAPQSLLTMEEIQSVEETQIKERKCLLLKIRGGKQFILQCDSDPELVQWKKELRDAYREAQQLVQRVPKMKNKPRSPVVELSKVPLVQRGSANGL
# Chain of Integrin beta-1 (Homo sapiens) + Integrin alpha-4 (Homo sapiens) (P05556 whole entry, looked up): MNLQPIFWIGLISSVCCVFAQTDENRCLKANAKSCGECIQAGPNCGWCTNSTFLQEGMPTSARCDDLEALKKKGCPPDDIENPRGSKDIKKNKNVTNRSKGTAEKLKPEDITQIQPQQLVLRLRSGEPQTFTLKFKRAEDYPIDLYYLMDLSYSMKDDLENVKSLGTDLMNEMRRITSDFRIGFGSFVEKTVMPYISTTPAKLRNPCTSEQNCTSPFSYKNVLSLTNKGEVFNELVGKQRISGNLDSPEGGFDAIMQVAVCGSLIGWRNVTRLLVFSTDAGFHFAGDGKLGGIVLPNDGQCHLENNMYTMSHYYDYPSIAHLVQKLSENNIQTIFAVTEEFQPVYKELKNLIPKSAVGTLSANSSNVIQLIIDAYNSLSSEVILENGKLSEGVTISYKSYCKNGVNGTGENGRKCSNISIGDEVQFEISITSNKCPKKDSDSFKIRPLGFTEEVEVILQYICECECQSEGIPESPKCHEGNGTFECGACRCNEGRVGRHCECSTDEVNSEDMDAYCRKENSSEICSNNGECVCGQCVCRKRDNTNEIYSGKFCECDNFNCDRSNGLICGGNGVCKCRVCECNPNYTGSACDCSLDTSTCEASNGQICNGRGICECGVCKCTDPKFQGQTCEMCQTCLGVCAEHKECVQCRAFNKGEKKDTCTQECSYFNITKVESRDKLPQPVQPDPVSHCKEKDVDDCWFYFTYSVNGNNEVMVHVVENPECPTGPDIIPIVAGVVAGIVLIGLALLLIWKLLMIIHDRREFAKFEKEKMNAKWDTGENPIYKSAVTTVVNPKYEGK
# Chain of Integrin beta-1 (Homo sapiens) + Integrin alpha-4 (Homo sapiens) (P13612 whole entry, looked up): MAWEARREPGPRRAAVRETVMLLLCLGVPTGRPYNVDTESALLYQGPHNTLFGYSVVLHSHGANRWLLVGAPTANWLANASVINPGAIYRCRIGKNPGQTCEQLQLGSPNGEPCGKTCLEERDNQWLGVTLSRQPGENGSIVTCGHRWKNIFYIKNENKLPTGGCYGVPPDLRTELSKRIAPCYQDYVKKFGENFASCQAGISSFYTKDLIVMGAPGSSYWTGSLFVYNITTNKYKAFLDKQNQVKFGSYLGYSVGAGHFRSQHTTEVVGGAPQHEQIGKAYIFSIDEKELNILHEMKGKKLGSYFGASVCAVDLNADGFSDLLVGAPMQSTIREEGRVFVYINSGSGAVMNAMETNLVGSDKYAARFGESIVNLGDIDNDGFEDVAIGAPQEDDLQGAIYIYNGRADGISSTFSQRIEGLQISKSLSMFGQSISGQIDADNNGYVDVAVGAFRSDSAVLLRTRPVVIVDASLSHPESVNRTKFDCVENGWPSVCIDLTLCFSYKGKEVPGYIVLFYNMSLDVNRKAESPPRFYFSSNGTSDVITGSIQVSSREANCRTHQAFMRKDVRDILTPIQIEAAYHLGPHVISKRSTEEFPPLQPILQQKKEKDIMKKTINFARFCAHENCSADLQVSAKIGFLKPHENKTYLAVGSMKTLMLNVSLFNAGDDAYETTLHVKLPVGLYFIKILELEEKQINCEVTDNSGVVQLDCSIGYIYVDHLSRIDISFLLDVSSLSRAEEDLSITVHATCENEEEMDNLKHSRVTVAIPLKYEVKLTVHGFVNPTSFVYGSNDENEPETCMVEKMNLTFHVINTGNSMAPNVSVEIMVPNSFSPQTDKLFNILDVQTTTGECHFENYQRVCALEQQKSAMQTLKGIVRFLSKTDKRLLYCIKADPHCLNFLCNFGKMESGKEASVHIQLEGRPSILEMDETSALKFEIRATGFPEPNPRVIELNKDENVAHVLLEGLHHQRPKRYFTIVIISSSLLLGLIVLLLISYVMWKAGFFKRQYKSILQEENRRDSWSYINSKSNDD
# Chain of ATP-binding cassette sub-family B member 6 (Homo sapiens) (Q9NP58 whole entry, looked up): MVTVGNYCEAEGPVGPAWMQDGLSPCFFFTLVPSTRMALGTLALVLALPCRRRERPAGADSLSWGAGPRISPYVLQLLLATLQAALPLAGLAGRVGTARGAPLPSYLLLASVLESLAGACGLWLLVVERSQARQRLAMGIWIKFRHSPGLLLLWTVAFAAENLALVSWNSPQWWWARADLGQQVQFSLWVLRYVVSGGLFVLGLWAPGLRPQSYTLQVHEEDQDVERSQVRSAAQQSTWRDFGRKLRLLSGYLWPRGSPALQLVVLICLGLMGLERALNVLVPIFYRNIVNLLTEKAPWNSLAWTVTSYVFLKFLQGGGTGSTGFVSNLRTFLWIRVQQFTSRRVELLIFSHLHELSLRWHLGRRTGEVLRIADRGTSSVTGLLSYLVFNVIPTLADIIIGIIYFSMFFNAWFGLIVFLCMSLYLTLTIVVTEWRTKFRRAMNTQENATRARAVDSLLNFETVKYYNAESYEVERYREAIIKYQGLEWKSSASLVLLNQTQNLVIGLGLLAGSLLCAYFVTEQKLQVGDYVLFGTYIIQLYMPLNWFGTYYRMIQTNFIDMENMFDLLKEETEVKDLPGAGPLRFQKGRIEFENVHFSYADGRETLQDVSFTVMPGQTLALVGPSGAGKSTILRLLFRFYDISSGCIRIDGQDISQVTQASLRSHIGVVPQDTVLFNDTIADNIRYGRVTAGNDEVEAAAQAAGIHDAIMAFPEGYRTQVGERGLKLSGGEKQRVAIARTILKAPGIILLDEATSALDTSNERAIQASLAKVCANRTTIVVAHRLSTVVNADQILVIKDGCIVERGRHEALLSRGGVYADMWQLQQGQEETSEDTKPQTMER
SMILES,percent of DMSO control GFP [1],GFP response vs DMSO [2],percent response of DMSO control [3],GFP response vs DMSO [4],"GFP response, % of DMSO [5]",double positive events [6],vesicle binding response [6],inhibition [7],superoxide response (% of plate) [8],aptamer binding inhibition [9],response [10],inhibition [11],response [12],binding (% of control) [13],efflux inhibition (fraction of control) [14],inhibition [15],differentiation response [16]
CCCC(CCC)C(=O)OC1C[C@H]2CC[C@@H](C1)[N+]2(C)C (stereo partly drawn),95.2% (inactive),132% (inactive),93.9% (inactive),80.9% (inactive),94.9% (inactive),59.5%,155% (inactive),14.2% (inactive),108% (inactive),7% (inactive),-2.34% (inactive),-1.17% (inactive),0.47% (inactive),101% (inactive),0.27 (inactive),9% (inactive),3.28% (inactive)
CC1(C)CC(C(CC(=O)N2CCCC2)Cc2ccccc2)CCO1 (stereo not drawn),100% (inactive),99.7% (inactive),104% (inactive),102% (inactive),106% (inactive),62.9%,118% (inactive),-2.43% (inactive),107% (inactive),-2% (inactive),-11% (inactive),21.8% (inactive),-8.82% (inactive),103% (inactive),0.36 (inactive),18% (inactive),15.9% (inactive)
NC(N)=N/N=C/c1c(Cl)cccc1Cl,102% (inactive),105% (inactive),105% (inactive),101% (inactive),108% (inactive),67.2%,169% (inactive),-11.8% (inactive),81.5% (inactive),-4% (inactive),-0.34% (inactive),5.82% (inactive),-3.91% (inactive),99.4% (inactive),-0.085 (inactive),-5% (inactive),-13.3% (inactive)
Cc1ccc(C2CC(=O)C(C=NCCN3CCN(C(=S)Nc4ccccc4)CC3)=C(O)C2)cc1 (stereo not drawn),103% (inactive),104% (inactive),91.2% (inactive),110% (inactive),107% (inactive),60.8%,417% (inactive),-0.27% (inactive),104% (inactive),5% (inactive),-26.2% (inactive),-7.49% (inactive),-3.06% (inactive),101% (inactive),0.5 (active),3% (inactive),-10.9% (inactive)
COc1ccc(/C=C\c2cc(OC)c(OC)cc2CC[N+](C)(C)C)cc1OC,96.3% (inactive),102% (inactive),101% (inactive),122% (inactive),103% (inactive),57.8%,216% (inactive),-4.52% (inactive),108% (inactive),-3% (inactive),-7.25% (inactive),-9.15% (inactive),0.95% (inactive),103% (inactive),0.26 (inactive),2% (inactive),-0.8% (inactive)
Cc1nc(N)nc2c1CCCC2,89.1% (inactive),133% (inactive),99.2% (inactive),74.8% (inactive),94.9% (inactive),62.1%,179% (inactive),6.46% (inactive),102% (inactive),5% (inactive),-4.6% (inactive),-2.43% (inactive),-0.37% (inactive),109% (inactive),-0.31 (inactive),13% (inactive),-9.83% (inactive)
COc1cccc2c(=O)c3ccccc3oc12,93.9% (inactive),117% (inactive),111% (inactive),74.3% (inactive),88% (inactive),61.1%,134% (inactive),-9.06% (inactive),109% (inactive),2% (inactive),-12.3% (inactive),-2.99% (inactive),0.55% (inactive),96% (inactive),0.27 (inactive),15% (inactive),-3.28% (inactive)
COc1ccc(C2NCCC3(O)CCCCC23)c(OC)c1OC (stereo not drawn),98.8% (inactive),99.6% (inactive),93.9% (inactive),107% (inactive),97.4% (inactive),57.7%,199% (inactive),-11.3% (inactive),105% (inactive),1% (inactive),-8.95% (inactive),10.4% (inactive),-2.26% (inactive),102% (inactive),-0.06 (inactive),6% (inactive),-18.4% (inactive)
COc1c(C=O)c(CCN(C)C(=O)c2ccc(F)cc2)cc2c1OCO2,103% (inactive),104% (inactive),100% (inactive),104% (inactive),106% (inactive),59.6%,171% (inactive),3.14% (inactive),115% (inactive),4% (inactive),-22.5% (inactive),10.3% (inactive),2.09% (inactive),109% (inactive),-0.17 (inactive),-2% (inactive),19.6% (inactive)
